Data on 21 compounds can be found in PubChem BioAssay (NCATS).

Inconclusive results are not listed. Active and inactive are the calls of the source. The call rests on the fitted dose curve; in most records, active means well fitted curve in the direction sought with a large enough effect; inconclusive means small, poorly fitted or top-dose-only effect, or another doubt; inactive means no such curve, though single readings can be large; an effect the other way counts as inactive or inconclusive.

Experiment [1] is described as follows: qHTS of pediatric cancer cell lines to identify multiple opportunities for drug repurposing: Primary screen for control Hh wild type fibroblast cells (AID 1347106).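 Further: series mostly up to about 46 µM; a drop in luminescence marks cytotoxicity and a rise apparent proliferation; nearly all actives have a fitted effect of over 55% in size.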 In outline:
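Cells (500-1,000/well) in growth media were settled 5 h at 37 degrees C, then given compounds for 48 h. Viability was read as CellTiter-Glo luminescence. Primary runs used MIPE at 11 points (0.78 nM-46 µM) and NPC at 8 points (0.59 nM-46 µM); follow-ups used 11 points.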

Experiment [2] can be described thus: qHTS of pediatric cancer cell lines to identify multiple opportunities for drug repurposing: Primary screen for Rh30 cells (AID 1347107). Further: series mostly up to about 46 µM; nearly all actives have a fitted effect of over 75% in size. In outline:
(§1)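 Cells (500-1,000/well) rested 5 h, then received compounds for 48 h; metabolically active cells were measured by CellTiter-Glo luminescence. Final concentrations spanned up to 46 µM (MIPE, 11-point) or 0.59 nM-46 µM (NPC, 8-point) in primary screens, 11-point in follow-ups.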

Experiment [3] in a line: qHTS of pediatric cancer cell lines to identify multiple opportunities for drug repurposing: Primary screen for Rh41 cells (AID 1347108). Further: nearly all actives have a fitted effect of over 70% in size. Further: potency means the concentration at half of the fitted maximal effect. In outline: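 Primary screen of approved and investigational compounds on cells in growth media at 37 degrees C, 5% CO2. MIPE set at 11-point and NPC set at 8-point dilutions; viability scored by ATP-based luminescence at 48 hours.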
The nature of experiment [4]: qHTS of pediatric cancer cell lines to identify multiple opportunities for drug repurposing: Confirmatory screen for NB1643 cells (AID 1347109). Further: nearly all actives have a fitted effect of over 45% in size. Further: potency means the concentration at half of the fitted maximal effect. In outline:
as §1

A short description of experiment [5]: qHTS of pediatric cancer cell lines to identify multiple opportunities for drug repurposing: Confirmatory screen for A673 cells (AID 1347110).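 Further: cells exposed to compound for 48 h before the viability read; nearly all actives have a fitted effect of over 65% in size.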 Further: potency means the concentration at half of the fitted maximal effect. In outline:
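Viability was read as ATP luminescence (CellTiter-Glo) after 48 h of compound exposure at 37 C in A673 cells seeded at 500-1,000/well. Titrations reached 46 uM final, with 11 points in the confirmatory screen. Concentration-response curves were fitted directly.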

A short description of experiment [6]: qHTS of pediatric cancer cell lines to identify multiple opportunities for drug repurposing: Confirmatory screen for BT-12 cells (AID 1347112). Further: nearly all actives have a fitted effect of over 55% in size. Further: potency means the concentration at half of the fitted maximal effect. The method, boiled down: as §1
The nature of experiment [7]: qHTS of pediatric cancer cell lines to identify multiple opportunities for drug repurposing: Confirmatory screen for DAOY cells (AID 1347114). Further: nearly all actives have a fitted effect of over 65% in size. Further: potency means the concentration at half of the fitted maximal effect. The method, boiled down:
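Viability measured as metabolically active cells via CellTiter-Glo luminescence following 48 hours of compound exposure, 11-point dilutions in confirmatory testing. 500-1,000 cells/well plated 5 hours before dosing; controls were DMSO and 2.3 µM bortezomib.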

Experiment [8] can be described thus: qHTS of pediatric cancer cell lines to identify multiple opportunities for drug repurposing: Confirmatory screen for NB-EBc1 cells (AID 1347115).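 Further: cells exposed to compound for 48 h before the viability read; nearly all actives have a fitted effect of over 45% in size.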 Further: potency means the concentration at half of the fitted maximal effect. The method, boiled down: as §1
A short description of experiment [9]: qHTS of pediatric cancer cell lines to identify multiple opportunities for drug repurposing: Confirmatory screen for MG 63 (6-TG R) cells (AID 1347119). Further: nearly all actives have a fitted effect of over 55% in size. Further: potency means the concentration at half of the fitted maximal effect. The method, boiled down:
as §1

Experiment [10] in a line: qHTS of pediatric cancer cell lines to identify multiple opportunities for drug repurposing: Confirmatory screen for control Hh wild type fibroblast cells (AID 1347121). Further: nearly all actives have a fitted effect of over 70% in size. The method, boiled down:
as §1

A short description of experiment [11]: qHTS of pediatric cancer cell lines to identify multiple opportunities for drug repurposing: Confirmatory screen for U-2 OS cells (AID 1347122). Further: nearly all actives have a fitted effect of over 65% in size. Further: potency means the concentration at half of the fitted maximal effect. In outline: as §1
Experiment [12] in a line: qHTS of pediatric cancer cell lines to identify multiple opportunities for drug repurposing: Confirmatory screen for Rh41 cells (AID 1347123). Further: nearly all actives have a fitted effect of over 60% in size. Further: potency means the concentration at half of the fitted maximal effect. The method, boiled down: as §1
Experiment [13] is described as follows: qHTS of pediatric cancer cell lines to identify multiple opportunities for drug repurposing: Confirmatory screen for RD cells (AID 1347124).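 Further: cells exposed to compound for 48 h before viability readout; nearly all actives have a fitted effect of over 65% in size.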 Further: potency means the concentration at half of the fitted maximal effect. In outline:
as §1

Experiment [14] in a line: qHTS of pediatric cancer cell lines to identify multiple opportunities for drug repurposing: Confirmatory screen for Rh18 cells (AID 1347125). Further: nearly all actives have a fitted effect of over 55% in size. Further: potency means the concentration at half of the fitted maximal effect. The method, boiled down: as §1
Experiment [15] is described as follows: qHTS of pediatric cancer cell lines to identify multiple opportunities for drug repurposing: Confirmatory screen for Rh30 cells (AID 1347126). Further: nearly all actives have a fitted effect of over 55% in size. Further: potency means the concentration at half of the fitted maximal effect. In outline: as §1
Experiment [16] in a line: qHTS of pediatric cancer cell lines to identify multiple opportunities for drug repurposing: Confirmatory screen for OHS-50 cells (AID 1347128). Further: potency means the concentration at half of the fitted maximal effect. The method, boiled down:
as §1

A short description of experiment [17]: qHTS of pediatric cancer cell lines to identify multiple opportunities for drug repurposing: Confirmatory screen for SK-N-MC cells (AID 1347111).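 Further: potency means the concentration at half of the fitted maximal effect; cells exposed to compound for 48 h before the readout; nearly all actives have a fitted effect of over 70% in size.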 The method, boiled down: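 Seed 500-1,000 cells/well; rest 5 h at 37 degrees C. Pin-transfer compounds, 11-point titration. Incubate 48 h. Add CellTiter-Glo, 15 min RT, read luminescence.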
Experiment [18] can be described thus: qHTS of pediatric cancer cell lines to identify multiple opportunities for drug repurposing: Confirmatory screen for BT-37 cells (AID 1347117). In outline: as §1
A short description of experiment [19]: qHTS of pediatric cancer cell lines to identify multiple opportunities for drug repurposing: Confirmatory screen for TC32 cells (AID 1347118). The method, boiled down: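 Measured quantity: luminescence from CellTiter-Glo, reflecting metabolically active TC32 cells following 48 h of compound. Curves came straight from multi-point titrations, with 8 or 11 points in primary and 11 in confirmatory screening.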

Experiment [20] is described as follows: qHTS of pediatric cancer cell lines to identify multiple opportunities for drug repurposing: Confirmatory screen for Saos-2 cells (AID 1347127). Further: nearly all actives have a fitted effect of over 60% in size. Further: potency means the concentration at half of the fitted maximal effect. The method, boiled down: as §1

With `CC1=C(C(=O)O)N2C(=O)[C@@H](NC(=O)[C@H](N)C3=CCC=CC3)[C@H]2SC1`, the Potency result in experiment [1], in [2] and in [3] was “inactive” each time.
`Cc1nc2n(c(=O)c1CCN1CCC(c3noc4cc(F)ccc34)CC1)CCCC2`: the Potency result in [1] and in experiment [3] was “inactive” each time.
Take `Cc1ncc([N+](=O)[O-])n1CC(C)O` (stereo not drawn): the Potency result in experiment [1] and in experiment [3] was “inactive” in each case.
In the case of `CS(=O)(=O)OCCCCOS(C)(=O)=O`, the Potency result in experiment [1], in experiment [2], in [3], in experiment [4], in [6] and in experiment [7] was “inactive” in each case. Also, the Potency entry in [8], in experiment [9], in experiment [10], in experiment [11], in experiment [12] and in [13] was “inactive” throughout. Further, the Potency result in experiment [14], in experiment [15] and in [16] was “inactive” in each case. The Potency in experiment [5] was 16500 nM (active).
Turning to `CCCOc1ccc2nc(NC(=O)OC)[nH]c2c1`, the Potency entry in experiment [1], in experiment [2], in [10] and in experiment [14] was “inactive” each time. The Potency was 1170 nM (active) in experiment [5]; 1310 nM (active) in [17]; 4140 nM (active) in experiment [6]; 928 nM (active) in [7]; 1310 nM (active) in [18]; 928 nM (active) in experiment [19]. In addition, the Potency in experiment [9] is 1170 nM (active); in experiment [11], 2080 nM (active); in [13] it was 1650 nM (active); in experiment [20], 827 nM (active).
Turning to `O=C(NCC1CCCCN1)c1cc(OCC(F)(F)F)ccc1OCC(F)(F)F` (stereo not drawn), the Potency entry in experiment [1], in experiment [2], in experiment [3], in experiment [7], in [8] and in [9] was “inactive” in each case. In addition, the Potency entry in [10], in [11], in experiment [12], in [13], in experiment [14] and in experiment [20] was “inactive” each time. For the same compound, the Potency in experiment [5] was 1310 nM (active); in experiment [17] it was 7370 nM (active); in experiment [19], 5220 nM (active).
Regarding `CC(=O)Nc1ccc(O)cc1`, the Potency result in experiment [1] and in experiment [3] was “inactive” in each case.
For `COc1ccc2cc([C@H](C)C(=O)O)ccc2c1`, the Potency entry in [1] and in experiment [3] was “inactive” each time.
For the compound `NC(=O)Cc1cccc(C(=O)c2ccccc2)c1N`, the Potency entry in experiment [1] and in experiment [3] was “inactive” each time.
For the compound `COC1=C(OC)C(=O)C(CCCCCCCCCCO)=C(C)C1=O`, the Potency entry in experiment [1], in experiment [2] and in experiment [3] was “inactive” throughout.
`Cc1ccc(NC(=O)c2ccc(CN3CCN(C)CC3)cc2)cc1Nc1nccc(-c2cccnc2)n1`: the Potency result in [1], in experiment [2], in experiment [3], in experiment [4], in experiment [5] and in experiment [8] was “inactive” in each case. Moreover, the Potency entry in [9], in experiment [10], in experiment [11], in experiment [12], in experiment [13] and in [14] was “inactive” in each case. Further, the Potency result in [15] and in [20] was “inactive” throughout. Besides, the Potency in experiment [7] was 16500 nM (active).
Consider `CC(C)c1ccc2oc3nc(N)c(C(=O)O)cc3c(=O)c2c1`, for which the Potency entry in experiment [1] and in experiment [3] was “inactive” throughout.
Turning to `Cc1cccc(CN2CCN(C(c3ccccc3)c3ccc(Cl)cc3)CC2)c1` (stereo not drawn), the Potency result in [1], in [2] and in [3] was “inactive” each time.
Turning to `CNC[C@H](O)c1ccc(O)c(O)c1`, the Potency entry in experiment [1], in experiment [2] and in experiment [3] was “inactive” throughout.
As for `COc1c(O)cc2c(c1O)[C@@H]1O[C@H](CO)[C@@H](O)[C@H](O)[C@H]1OC2=O`, the Potency result in experiment [1], in [2] and in experiment [3] was “inactive” throughout.
With `COc1cc(C(C)=O)ccc1OCCCN1CCC(c2noc3cc(F)ccc23)CC1`, the Potency entry in [1], in experiment [2], in [3], in experiment [4], in experiment [5] and in [8] was “inactive” each time. Also, the Potency result in experiment [9], in experiment [10], in experiment [13], in [14] and in experiment [20] was “inactive” in each case. The Potency in experiment [19] was 20800 nM (active); in experiment [12], 18500 nM (active).
`O=C(O)CCNC(=O)c1ccc(N=Nc2ccc(O)c(C(=O)O)c2)cc1`: the Potency entry in [1], in [2] and in experiment [3] was “inactive” throughout.
Regarding `Nc1nc(N)c(N=O)c(OCC2CCCCC2)n1`, the Potency result in experiment [2] was “inactive”.
As to `Cc1cc(Cl)ccc1OCCCC(=O)NO`, the Potency in experiment [3] is 14800 nM (active).
`Oc1ccc(OCc2ccccc2)cc1`: the Potency result in experiment [1] and in experiment [3] was “inactive” in each case.
For `CCCCc1ccc2nc(NC(=O)OC)[nH]c2c1`, in [2], the Potency entry is “inactive”. The Potency is 657 nM (active) in experiment [4]; 329 nM (active) in experiment [5]; 329 nM (active) in [17]; 185 nM (active) in experiment [7]; 1470 nM (active) in [8]; 414 nM (active) in [18]. Besides, the Potency was 293 nM (active) in experiment [19]; 185 nM (active) in experiment [9]; 329 nM (active) in experiment [11]; 131 nM (active) in [12]; 369 nM (active) in [13]; 8270 nM (active) in experiment [14]. Moreover, the Potency in [15] was 9270 nM (active); in experiment [20], 233 nM (active); in experiment [16] it was 329 nM (active).
